Screening data deposited in PubChem by Broad Institute.
EWS-Fli inh = EWS/Fli-driven NR0B1 reporter inhibitors, primary screen, A673 cells, NR0B1 luciferase, luminescence, MLPCN library | viability-normalised | inhibition, % at 12.6 µM | 0.67% of 350,000 active | AID 651661, 2012;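 active = mean inhibition of at least 50% after viability correction, with every replicate also passing that limit; inconclusive = mean reaches 50% but only one of two replicates passes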;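 also: firefly luciferase signal divided by Alamar Blue viability fluorescence both relative to DMSO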
Wnt act = Wnt/beta-catenin pathway activators, primary screen, cell-based, plate reader, single point; Wnt/beta-catenin reporter cell assay, activator; activation, % at 9.35 µM; 1.2% of 300,000 active; in the data active = activation above about 30%, passing the limit was not always enough; inconclusive = no clear call, values can overlap the other calls
PAX8 reporter = inhibitors of PAX8-driven TPO luciferase reporter, primary screen, RMG-I cells, single concentration; 1.2% of 360,000 active; inhibition, % at 12.6 µM; SteadyGlo, 24 h;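 active = mean replicate inhibition at least 60% with every replicate also reaching 60%; inconclusive = only one of the two criteria is met; inactive = mean below 60% and not all replicates reaching 60%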;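 also: luciferase light reporting Pax8 driven TPO promoter activity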
esBAF inh = Bmi1 luciferase reporter increase in mESCs, primary screen, esBAF inhibitor project, mouse ES cells, Bmi1 luciferase knock-in, single point; 24 h; 100% = twice the neutral-well signal; reporter increase, % at 12.5 µM; 2% of 350,000 active; AID 602393, 2012; in the data active = activation above about 40%; inconclusive = no clear call, values can overlap the other calls;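 also: a rise in the Bmi1 reporter signal indicates esBAF inhibition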
TRPM1 prom inh = inhibitors of MITF-dependent TRPM1 promoter reporter, primary screen, cell-based, SK-MEL-5, single point, luciferase; SK-MEL-5 TRPM1 promoter luciferase, 24 h; inhibition, % at 12.5 µM; 0.83% of 330,000 active; AID 488899, 2010;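 active = mean inhibition across replicates of 60% or more, whatever share of single replicates reaches that level; inconclusive = some that reach 60%, reason not given; inactive = mean inhibition across replicates below 60%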
MITF act = activators of MITF-driven TRPM1 promoter reporter, primary screen, cell-based, SK-MEL-5, luciferase, single point; AID 588334, 2011; 0.75% of 300,000 active; activation, % at 12.5 µM; SK-MEL-5 TRPM1-promoter luciferase, 24 h; % of positive control, neutral wells = 0;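 active = mean activation of at least 80% with every replicate also reaching 80%; inconclusive = mean reaches 80% but some replicate falls short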
esBAF Ring1 qPCR = Ring1 mRNA increase in mouse ESCs, confirmation, esBAF inhibitor project, cell-based, mouse ESC, RT-qPCR, cherry-pick; shares compounds with esBAF inh; mouse ESC E14, Ring1 mRNA RT-qPCR fold change; fold change at 33 µM; 550 tested, under 10 active; AID 743176, 2013;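 active = Ring1 gene expression raised more than 2-fold over untreated cells in both replicates at either tested dose; inconclusive = only one replicate above 2-fold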;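 also: Ring1 transcript normalised to actin housekeeping signal by TaqMan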
Fgf4 repress = Fgf4 mRNA decrease in mouse ESCs, confirmation, esBAF inhibitor project, cell-based, mouse ESC, RT-qPCR, cherry-pick; shares compounds with esBAF inh; mouse ESC E14, Fgf4 mRNA qPCR fold change; active compounds read low; Fgf4 expression fold change at 33 µM; 4% of 550 active; AID 743177, 2013;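 active = Fgf4 expression under 0.8 fold of control in both repeat measurements at one or both tested doses; inconclusive = under 0.8 fold in just a single repeat measurement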;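 also: Fgf4 transcript normalised to actin in duplex TaqMan qPCR; cells exposed to compound for 24 h before lysis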
esBAF Bmi1 qPCR = esBAF inhibition via Bmi1 de-repression, confirmation, cell-based, RT-qPCR, mouse ESC, single point, cherry-pick | shares compounds with esBAF inh | mouse ESE14 ES cells, Bmi1 mRNA qPCR fold; active compounds read high | fold change at 33 µM | 550 tested, under 10 active;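 active = Bmi1 expression fold change above 6 at either tested concentration, seen in replicate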;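 also: higher fold means more Bmi1 de-repression and stronger esBAF inhibition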
A549 cytotox = A549 cell cytotoxicity, cytotoxicity control, plate reader, single point, cherry-pick; shares compounds with esBAF inh; cell viability change % (negative = cytotoxic), % at 25 µM, hits read low; 550 tested, under 10 active; AID 743188, 2013; call rule not given here
HepG2 tox SP = HepG2 cell cytotoxicity, cytotoxicity control, plate reader, single point, cherry-pick; AID 743189, 2013; 4% of 550 active; active compounds read low; shares compounds with esBAF inh; activity change, negative = inhibition, % at 25 µM; in the data active = activity change below about -50%
HEK293 cytotox SP = HEK293 cell cytotoxicity, cytotoxicity control, plate reader, single point, cherry-pick; shares compounds with esBAF inh; activity change, negative = inhibition, % at 25 µM, hits read low; 3% of 550 active; AID 743190, 2013; in the data active = activity change below about -38%, passing the limit was not always enough
Hits are given with their value; . = inactive; ? = inconclusive; / = not tested or not shown. Only some compounds are listed: those with a hit (about 4% of all), similar ones and a draw of the others.

SMILES	EWS-Fli inh	Wnt act	PAX8 reporter	esBAF inh	TRPM1 prom inh	MITF act	esBAF Ring1 qPCR	Fgf4 repress	esBAF Bmi1 qPCR	A549 cytotox	HepG2 tox SP	HEK293 cytotox SP
C/C=C/c1ccc2c(c1)O[C@H](CN(C)C(=O)C1CC1)[C@@H](C)CN([C@H](C)CO)S2(=O)=O	.	/	/	.	/	/	/	/	/	/	/	/
O=C(Nc1ccccc1)N1C[C@H]2[C@@H](c3ccccc31)[C@H](CO)N2Cc1ccccc1Cl	.	/	.	.	/	/	/	/	/	/	/	/
CC(C)C#Cc1ccc2c(c1)O[C@H](CN(C)Cc1ccncc1)[C@H](C)CN([C@@H](C)CO)S2(=O)=O	.	/	.	.	/	/	/	/	/	/	/	/
C[C@H]1CN([C@@H](C)CO)C(=O)c2cc(NC(=O)Cc3cn(C)c4ccccc34)ccc2O[C@H]1CN(C)C(=O)NC1CCCCC1	.	/	.	.	/	/	/	/	/	/	/	/
CNC(=O)c1c(NC(=O)c2ccc(S(=O)(=O)N3CCCCC3)cc2)sc2c1CCN(C(C)C)C2	.	.	/	.	.	.	/	/	/	/	/	/
COc1cccc(NC(=O)C(=O)NCCC2CCCCN2S(=O)(=O)c2cccs2)c1 (stereo not drawn)	.	39	/	60	.	96	.	.	.	.	.	.
COc1ccc(-c2cc(C(=O)Nc3cccnc3)no2)cc1OC	.	.	.	65	.	87	.	?	.	.	.	.
Clc1ccccc1C=NNc1ccccn1	.	39	.	98	.	.	.	.	.	.	.	.
C[C@H](CO)N1C[C@H](C)[C@@H](CN(C)C(=O)c2ccc(F)cc2)Oc2ncc(/C=C/c3ccccc3)cc2C1=O	.	/	/	.	/	/	/	/	/	/	/	/
COc1ncccc1-c1nnn(-c2ccc(Cl)nc2)n1	.	.	.	.	.	.	/	/	/	/	/	/
Oc1cccc(C=NNc2ccccn2)c1	.	.	.	76	.	.	.	.	.	.	.	.
C=CCn1c(O)c(C=Nc2ccccc2)sc1=S	.	.	.	68	.	.	.	.	.	.	.	.
COc1ccc(CCn2nnc3ccccc3c2=O)cc1OC	.	.	.	61	/	/	.	.	.	.	.	.
Cn1cccc1C(=O)OCc1ccc(C(C)(C)C)cc1	.	.	.	84	.	/	.	?	.	.	.	.
Cc1ccccc1-c1nnc(-c2cccc3ccccc23)o1	.	55	.	71	.	.	.	.	.	.	.	.
COc1ccc(S(=O)(=O)Nc2ccc3c(c2)C(=O)N([C@@H](C)CO)C[C@@H](C)[C@H](CN(C)S(=O)(=O)c2c(C)noc2C)OCCCC[C@H](C)O3)cc1	.	/	.	.	/	/	/	/	/	/	/	/
O=C(Nc1nc2c(s1)CCc1ccccc1-2)c1cccs1	/	/	/	71	.	.	.	?	.	.	.	.
C[C@H]1CN([C@@H](C)CO)C(=O)c2cc(NS(C)(=O)=O)ccc2O[C@H]1CN(C)Cc1ccc(C(=O)Nc2ccccc2N)cc1	.	/	/	.	/	/	/	/	/	/	/	/
COc1cc(Br)c(/C=C/c2ccc3cccc(O)c3n2)cc1OC	.	.	.	.	.	.	/	/	/	/	/	/
COc1cccc(NC(=O)C(=O)NCC2CCCN2S(=O)(=O)c2cccs2)c1 (stereo not drawn)	.	.	.	62	/	/	.	.	.	.	.	.
O=c1c(-c2nc3ccccc3s2)cccn1Cc1ccc(Cl)cc1	/	.	.	67	.	/	.	.	.	.	.	.
C[C@H]1CN([C@@H](C)CO)C(=O)Cc2cc(NC(=O)Nc3ccc(F)cc3)ccc2O[C@H]1CN(C)C(=O)NC1CCCCC1	.	/	.	.	/	/	/	/	/	/	/	/
O=C(c1ccc(Cl)cc1)c1cnc(-c2ccc(Cl)cc2)s1	/	/	.	63	.	.	.	.	.	.	.	.
Cc1cccc(-n2ncc3c(N(CCO)CCO)ncnc32)c1	.	.	.	.	.	.	/	/	/	/	/	/
COc1ccc(F)cc1-c1cc(C(=O)Nc2cccnc2)[nH]n1	.	.	.	57	/	/	.	.	.	.	.	.
SMILES	EWS-Fli inh	Wnt act	PAX8 reporter	esBAF inh	TRPM1 prom inh	MITF act	esBAF Ring1 qPCR	Fgf4 repress	esBAF Bmi1 qPCR	A549 cytotox	HepG2 tox SP	HEK293 cytotox SP
Cc1ccc(S(=O)(=O)N2CCOCC2)cc1C(=O)Nc1nc(-c2ccccn2)cs1	.	.	.	/	/	.	/	/	/	/	/	/
C[C@@H]1CN([C@@H](C)CO)C(=O)c2cc(NS(=O)(=O)c3ccc(Cl)cc3)ccc2O[C@@H]1CN(C)C(=O)Nc1cccc2ccccc12	.	/	.	.	/	/	/	/	/	/	/	/
COc1ccc(CN(C)C[C@H]2Oc3c(NC(=O)NC4CCCCC4)cccc3C(=O)N([C@@H](C)CO)C[C@H]2C)cc1	.	/	.	.	/	/	/	/	/	/	/	/
O=C1CCCc2c1sc1nc3n(c(=O)c21)CCCCC3	/	.	.	68	.	.	.	.	.	.	-62	.
COc1cc(/C=C2/C(=N)N3N=C(CC(=O)N4CCOCC4)SC3=NC2=O)ccc1OCc1ccc(F)cc1	.	.	.	48	.	.	.	.	.	.	.	.
C[C@H]1CN([C@@H](C)CO)C(=O)Cc2cc(NS(=O)(=O)c3ccccc3)ccc2O[C@H]1CN(C)S(=O)(=O)c1cn(C)cn1	.	/	.	.	/	/	/	/	/	/	/	/
O=C(Nc1cccc(Cl)c1Cl)c1ccc(-c2ccccc2)cc1	/	/	/	74	.	.	.	.	.	.	.	.
C=CCn1c(=O)c(C(=O)Nc2ccccc2O)c(O)c2ccccc21	/	/	/	/	.	.	/	/	/	/	/	/
Clc1ncccc1-c1nc2ccccc2s1	.	.	.	/	.	.	/	/	/	/	/	/
CN(CCc1ccccn1)C(=O)CCc1nnc(CCCc2ccccc2)o1	.	.	.	110	.	.	.	.	.	.	.	.
O=S(=O)(N[C@@H]1CC[C@@H](CCn2cc(-c3cccnc3)nn2)O[C@H]1CO)c1ccc(Cl)cc1	.	/	.	.	/	/	/	/	/	/	/	/
COc1cc(/C=C/c2ccccc2)cc(OC)c1	.	.	/	68	.	96	.	.	.	.	.	.
C=CCn1c(-c2ccc(N)cc2)nc2ccccc21	.	.	.	58	.	.	.	.	.	.	.	.
C[C@@H]1CN([C@H](C)CO)C(=O)c2cccc(NC(=O)C3CC3)c2O[C@H]1CN(C)Cc1ccc(-c2ccccc2)cc1	.	/	/	.	/	/	/	/	/	/	/	/
CC=Cc1ccc2n(c1=O)C[C@H]1[C@H](CO)[C@@H](C(=O)N[C@H](C)c3ccccc3)N(C(=O)c3cnccn3)[C@@H]21 (mixture of isomers)	.	/	.	.	/	/	/	/	/	/	/	/
